{
  "source": "the supplement of paper PMC11219838",
  "data": [
    {"system": "Caenorhabditis elegans L1 (N2)", "assay": "survival and reproduction score of C. elegans L1 (0: 0-10 living worms, 1: 11-20, 2: 21-50, 3: >50, 4: overgrown) (score 0-4); higher = more worms, less nematicidal, active = 1 or less; extreme values may be limits of the assay", "settings": "60 µM; 6 days; temperature: 20 °C", "procedure": "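DODA library (846 commercial 1,3,4- and 1,2,4-oxadiazole compounds plus commercial nematicide controls) screened at a single dose of 60 µM (0.6% DMSO) in 96-well plates, two biological replicates. Read-outs: C. elegans N2 L1 survival/reproduction score at day 6, 20 °C (0: 0-10 worms, 1: 11-20, 2: 21-50, 3: >50, 4: overgrown/starved). C. elegans daf-2 dauer, D. dipsaci and M. hapla J2 mobility at day 5, 20 °C, and P. penetrans mobility at day 5, 20 °C, each relative to DMSO controls. M. hapla egg hatching at day 12, 25 °C, relative to the mean of 8 DMSO wells on the same plate.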", "values": [
      {"smiles": "CCOc1cc(-c2nc(-c3ccccc3C)no2)cc(OCC)c1OCC", "survival and reproduction score": "4 (inactive)"},
      {"smiles": "Clc1ccc(SCc2nc(-c3ccccn3)no2)cc1", "survival and reproduction score": "0.5 (active)"},
      {"smiles": "Cc1ccc(-c2nc(-c3cccnc3)no2)cc1Cl", "survival and reproduction score": "0 (active)"},
      {"smiles": "Nc1nc(CSc2nnc(-c3ccccc3)o2)cs1", "survival and reproduction score": "4 (inactive)"},
      {"smiles": "Cc1cccc(-c2noc(COc3ccc(Cl)cc3)n2)c1", "survival and reproduction score": "4 (inactive)"},
      {"smiles": "Cc1cccc(-c2noc(-c3ccc(C)cc3Cl)n2)c1", "survival and reproduction score": "4 (inactive)"},
      {"smiles": "Cc1ccc(NC(=O)CSc2nnc(-c3ccccc3)o2)cc1C", "survival and reproduction score": "4 (inactive)"},
      {"smiles": "c1ccc(-c2noc(-c3cccs3)n2)cc1", "note": "[tioxazafen]", "survival and reproduction score": "0 (active)"},
      {"smiles": "Cc1ccc(-c2nc(C3CCCCC3)no2)cc1", "survival and reproduction score": "0 (active)"},
      {"smiles": "CC(C)(C)NC(=O)c1ccccc1-c1nc(-c2ccccc2)no1", "survival and reproduction score": "4 (inactive)"},
      {"smiles": "CC(C)(C)C(=O)CSc1nnc(-c2ccc(Cl)cc2Cl)o1", "survival and reproduction score": "4 (inactive)"},
      {"smiles": "Cc1ccc(-c2noc(COc3cccc(C)c3)n2)cc1", "survival and reproduction score": "4 (inactive)"},
      {"smiles": "COc1ccccc1-c1nnc(SCc2ccc(C#N)cc2)o1", "survival and reproduction score": "4 (inactive)"},
      {"smiles": "O=C(Nc1ccccc1-c1nc(-c2cccnc2)no1)c1cc2ccccc2o1", "survival and reproduction score": "4 (inactive)"},
      {"smiles": "Brc1cccc(-c2nc(-c3ccncc3)no2)c1", "survival and reproduction score": "1 (active)"},
      {"smiles": "COc1nc(C)ccc1-c1noc(-c2ccccc2Br)n1", "survival and reproduction score": "4 (inactive)"},
      {"smiles": "Cc1ccc(OCc2nc(-c3cccnc3)no2)c(Br)c1", "survival and reproduction score": "4 (inactive)"},
      {"smiles": "Clc1ccc(CSc2nnc(-c3ccccn3)o2)cc1", "survival and reproduction score": "4 (inactive)"},
      {"smiles": "COc1ccc(-c2nnc(SCC(=O)Nc3ccc(C)cc3Br)o2)cc1", "survival and reproduction score": "4 (inactive)"},
      {"smiles": "O=C(CSc1nnc(-c2ccc(Br)cc2)o1)Nc1ccc2ccccc2c1", "survival and reproduction score": "4 (inactive)"},
      {"smiles": "Cc1cccc(-c2nnc(SCC(=O)Nc3ccccc3C(C)C)o2)c1", "survival and reproduction score": "4 (inactive)"},
      {"smiles": "Fc1ccc(-c2noc(-c3ccc(F)cc3)n2)cc1", "survival and reproduction score": "0 (active)"},
      {"smiles": "c1ccc(-c2nnc(SCc3nc4ccccc4[nH]3)o2)cc1", "survival and reproduction score": "4 (inactive)"},
      {"smiles": "Cc1ccc(-c2noc(-c3ccc(Cl)cc3)n2)cc1", "survival and reproduction score": "4 (inactive)"},
      {"smiles": "O=C(CSc1nnc(-c2ccccc2Cl)o1)NCc1ccccc1", "survival and reproduction score": "4 (inactive)"},
      {"smiles": "CC1CC(C)CN(C(=O)CSc2nnc(-c3ccccc3)o2)C1", "note": "(stereo not given)", "survival and reproduction score": "4 (inactive)"},
      {"smiles": "Clc1cccc(OCc2nc(-c3cccs3)no2)c1", "survival and reproduction score": "0 (active)"},
      {"smiles": "Cc1ccc(CSc2nnc(-c3cccc(Br)c3)o2)c(C)c1", "survival and reproduction score": "4 (inactive)"},
      {"smiles": "CCCCSc1nnc(-c2ccc(Br)cc2)o1", "survival and reproduction score": "0 (active)"},
      {"smiles": "Cc1cc(OC(C)c2nc(-c3cccnc3)no2)ccc1Cl", "note": "(stereo not given)", "survival and reproduction score": "4 (inactive)"},
      {"smiles": "CCc1ccc(C(=O)Nc2ccccc2-c2nc(-c3cccnc3)no2)cc1", "survival and reproduction score": "4 (inactive)"},
      {"smiles": "CC(=O)Nc1ccc(NC(=O)c2ccccc2-c2nc(-c3ccccc3Cl)no2)cc1", "survival and reproduction score": "4 (inactive)"},
      {"smiles": "O=C(CSc1nnc(-c2ccc(Br)cc2)o1)OCc1ccccc1", "survival and reproduction score": "4 (inactive)"},
      {"smiles": "COc1ccc(-c2noc(-c3ccc(C)c(Cl)c3)n2)cc1", "survival and reproduction score": "4 (inactive)"},
      {"smiles": "COc1ccc(-c2noc(COc3ccccc3C)n2)cc1", "survival and reproduction score": "4 (inactive)"},
      {"smiles": "COC(=O)c1ccc(NC(=O)CSc2nnc(-c3ccc(Cl)cc3Cl)o2)cc1", "survival and reproduction score": "4 (inactive)"},
      {"smiles": "Cn1cc(C(=O)CSc2nnc(-c3ccccc3)o2)c2ccccc21", "survival and reproduction score": "0 (active)"},
      {"smiles": "COc1ccc(-c2noc(COc3ccc(F)cc3)n2)cc1", "survival and reproduction score": "4 (inactive)"},
      {"smiles": "Cc1ccccc1-c1noc(COc2ccc(Cl)cc2Cl)n1", "survival and reproduction score": "4 (inactive)"},
      {"smiles": "O=C(CSc1nnc(-c2ccncc2)o1)Nc1cc(Cl)cc(Cl)c1", "survival and reproduction score": "4 (inactive)"}
    ]}
  ]
}
